Screening data from PubChem BioAssay.
Pf growth 48h: Primary qHTS for delayed death inhibitors of the malarial parasite plastid, 48 hour incubation. P. falciparum luciferase growth in erythrocytes, 48 h. Potency, µM (top dose mostly 28.7 µM), for the others: top-dose activity change, negative = inhibition, hits mostly inhibitors. actives 5.9% (n = 310,000). AID 504832, 2011; also: potency is read from the fitted curve at half-maximal effect; % is scaled to controls: 0 for no effect and ±100 for the full control effect
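In quantitative HTS format, infected erythrocytes bearing luciferase-reporter parasites were treated for a single generation at 37 C. Luminescence after adding detection reagent served as the growth measure.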
HCMV inh: qHTS Assay for inhibitors of the human cytomegalovirus (HCMV); HFF cells, HCMV-luciferase reporter, 72 h; hits give low values; AID 1259415, 2018; actives 4.5% (n = 410,000); activity change, negative = inhibition, % at 57.5 µM; in the data active = activity change below about -60%; inconclusive = no clear call, values can overlap the other calls; inactive = above about -39%; also: % is scaled to controls: 0 for no effect and ±100 for the full control effect
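Steps: HFFs plated, 16 h 37C; compounds added; HCMV-luciferase added to MOI 1 PFU/cell; 72 h 37C; OneGlo reagent, 5 min room temperature; luminescence read, normalized to controls.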
Sm TGR block: qHTS Assay for the Inhibitors of Schistosoma Mansoni Peroxiredoxins; Schistosoma mansoni thioredoxin glutathione reductase (TGR), Q962Y6; purified TGR, DTNB reduction, TNB absorbance 405 nm; Potency, µM (highest dose often 114 µM), for inactives: at the top dose activity change, negative = inhibition, hits mostly inhibitors; actives 3% (n = 360,000); AID 485364, 2010; also: potency is read from the fitted curve at half-maximal effect; % is scaled to controls: 0 for no effect and ±100 for the full control effect; nearly all actives have a fitted effect of over 60% in size
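First, TGR (20 nM dispensed) and NADPH were mixed with compound. Second, a 15 min room-temperature incubation followed. Third, further NADPH and then DTNB were added to start the reaction. Finally, TNB absorbance was monitored kinetically.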
SARS PLP yeast: qHTS of Yeast-based Assay for SARS-CoV PLP. Potency, µM (highest dose often 32.9 µM), for inactives: top-dose activity, positive = growth rescue, hits mostly activators. S. cerevisiae expressing SARS-CoV PLpro, growth rescue. actives 0.19% (n = 330,000); calls by dose curve; also: potency is read from the fitted curve at half-maximal effect; 0% is about no effect; nearly all actives have a fitted effect of over 55% in size
Pf growth 96h: Primary qHTS for delayed death inhibitors of the malarial parasite plastid, 96 hour incubation. Potency, µM (highest dose often 28.7 µM), without a hit: at the highest dose activity change, negative = inhibition, most hits filed as inhibitors. P. falciparum luciferase reporter growth, 96 h. actives 6.9% (n = 320,000). AID 504834, 2011; also: potency is read from the fitted curve at half-maximal effect; % is scaled to controls: 0 for no effect and ±100 for the full control effect
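P. falciparum expressing integrated firefly luciferase grown in erythrocytes (2% hematocrit, 0.05% parasitemia final) with compounds for 96 hours at 37 C, 5% CO2. Growth inhibition read as loss of luminescence after adding luciferase detection reagent.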
HCV inh: qHTS Assay for Inhibitors of Hepatitis C Virus (HCV). Huh7.5.1 HCVcc-Cre infection, luciferase reporter, 44 h. Potency, µM (doses to about 41.8 µM), for inactives: at the highest dose activity change, negative = inhibition, hits mostly inhibitors. actives 3.4% (n = 340,000). AID 651820, 2012; also: potency is read from the fitted curve at half-maximal effect; % is scaled to controls: 0 for no effect and ±100 for the full control effect
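A cell-based infection assay in which seeded cells (1,000 per well) receive test compound after 4 h, are inoculated with HCVcc-Cre at approximately 0.5 moi, and are incubated 44 h before luminescence detection.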
An asterisk follows results filed as active; ? = inconclusive; . = not tested or not shown. Rows were chosen to be rich in hits. Some 15% of all compounds tested hit in one or more screens of this group. Unless noted, calls follow the shape of the dose curve; as a rule, active = well fitted curve in the direction sought with a large enough effect; inconclusive = small, poorly fitted or top-dose-only effect, or another doubt; inactive = no such curve, though single readings can be large; an effect the other way counts as inactive or inconclusive.

SMILES | Pf growth 48h | HCMV inh | Sm TGR block | SARS PLP yeast | Pf growth 96h | HCV inh
CC(C)(C)c1cc(C(=O)NN)n(Cc2ccc(F)cc2)n1 | ? | 5.7 | 13.2% | -0.4% | ? | ?
CC1=C(C(=O)OC2CCCC2)C(c2cccc(Cl)c2Cl)CC(=O)N1 (stereo not given) | . | -74.6* | 1.9% | . | . | .
Cc1ccc(S(=O)(=O)N2CCC(NC(=O)OC(C)C)CC2)cc1 | 7.2% | -31.0 | -0.8% | -3.3% | -45.5% | 10.3%
C#CCn1c(S(=O)(=O)Cc2ccc(C)cc2)nc(-c2ccccc2)c1-c1ccccc1 | ? | -94.6* | 6.2% | -4.7% | ? | ?
CCOC(=O)c1c(-c2ccc(-c3ccccc3)cc2)csc1NC(=O)CCN1CCOCC1 | ? | -24.5 | 8.0% | -87.7% | 4.65µM* | ?
CCOC(=O)c1cc(CC)sc1NC(=O)C1CC(=O)NN1Cc1ccccc1 (stereo not given) | ? | 23.0 | -0.7% | 14.0% | -11.7% | 5.62µM*
O=C(N/N=C/c1cc([N+](=O)[O-])ccc1O)c1c[nH]c2ccccc12 | ? | 2.1 | 7.7% | 14.1% | ? | -16.5%
CCN(CC)S(=O)(=O)c1ccc(NC(=O)C(C)N(c2ccc(OC)cc2)S(C)(=O)=O)cc1 (stereo not given) | -36.3% | -11.6 | ? | -3.6% | . | 10µM*
Cc1ccc(-n2nc3c(N4CCC(C(=O)N5CCC(C)CC5)CC4)nnc(C)c3c2C)cc1 | . | -7.5 | -5.9% | . | . | .
CCc1ccc(N(C(=O)c2snc(C(N)=O)c2N)C(C(=O)NC2CCCC2)c2ccco2)cc1 (stereo not given) | ? | ? | -0.1% | -0.1% | 5.5% | ?
Cc1ccc(Cn2c(SCC(=O)NCc3ccc(Cl)cc3)nc3ccsc3c2=O)cc1 | . | -3.8 | 2.2% | . | . | .
CCN(CC)CCN(C(=O)c1ccc2c(c1)CCCC2)c1nc2ccc(C)cc2s1 | 13.1µM* | 10.5 | 0.0% | -2.7% | ? | ?
CCCCn1c2ccccc2c2nnc(SCC(=O)Nc3ccc(NC(C)=O)cc3)nc21 | . | 11.4 | -1.2% | . | . | .
CCc1ccccc1NS(=O)(=O)c1ccc(OC)c2ncccc12 | 11.9% | ? | 4.1% | -11.7% | ? | -18.4%
COc1cc(NC(=O)c2ccc3c(c2)OCO3)c2ncccc2c1 | 115.6% | 8.6 | 3.2% | -2.2% | . | ?
COc1cc(C(=O)O/N=C2\C=CC(=O)C=C2C)cc(OC)c1OC | 31.5% | ? | 3.16µM* | -0.2% | 31.0% | -0.5%
Cc1ccc(C)n1-c1ccc(C(=O)/C=C/N(C)C)cc1 | ? | 24.3 | 31.6µM* | 1.3% | 14.7µM* | ?
O=C(COC(=O)c1cc([N+](=O)[O-])ccc1NCCO)Nc1cccnc1Cl | . | 1.5 | . | -3.9% | . | ?
COC(=O)C(CCSC)NC(=O)c1cc2c(n(-c3ccccc3)c1=O)CC(C)(C)CC2=O (stereo not given) | -20.4% | -5.9 | 5.0% | 5.3% | 3.7µM* | 14.6%
Cc1ccc(Cn2c(=N)c(C(=O)NCc3ccco3)cc3c(=O)n4ccccc4nc32)cc1 | 4.15µM* | 4.6 | -22.7% | 23.0% | 0.0% | 11.2µM*
O=S(=O)(c1ccccc1)c1cnn(-c2ccccc2)c1-c1ccc(Cl)cc1 | 11.7µM* | ? | 13.0% | -11.6% | 2.94µM* | ?
CC1CCc2cc(F)ccc2N1C(=O)c1ccc2c(c1)OCO2 (stereo not given) | -16.2% | -15.7 | 2.1% | 2.9% | . | -11.4%
CC1=C(C(=O)OC(C)C)C(c2ccc(Cl)cc2)n2c(sc(=Cc3ccc(OCC(=O)O)cc3)c2=O)=N1 (stereo not given) | . | 15.5 | . | . | . | .
Cc1cccc(C)c1NC(=O)COC(=O)CCc1ccc(S(=O)(=O)N2CCCCC2)cc1 | 6.6% | 1.4 | -5.1% | 22.1% | 27.9% | 37.2%
Nc1ccn(C2OC(CCl)C(O)C2O)c(=O)n1 (stereo not given) | . | -60.7* | . | . | . | .
SMILES | Pf growth 48h | HCMV inh | Sm TGR block | SARS PLP yeast | Pf growth 96h | HCV inh
COc1ccc2c3c(cccc13)N(C)N=C2C | 10.4µM* | -24.6 | -1.7% | 5.9% | 0.0% | ?
COc1c(C)cc(Br)cc1C(=O)Nc1ccc(Cc2ccncc2)cc1 | ? | -72.0* | -0.1% | -3.8% | -1.7% | ?
CCc1ccccc1OCC(=O)NNCC(=O)Nc1cccc(C#N)c1 | ? | -36.2 | 0.5% | 6.4% | 49.7% | ?
COc1ccc(C(=O)N/C(=C\c2ccccc2)C(=O)Nc2ccc(C(=O)O)cc2)cc1 | -1.8% | 39.9 | -13.9% | 1.8% | 12.2% | 10.4%
COc1ccc(-c2csc(NC(=O)c3cccc(N4C(=O)CCC4=O)c3)n2)cc1OC | ? | 4.6 | 0.3% | -14.9% | -29.8% | ?
CCc1cc(=O)oc2c(C)c(OC(C)C(=O)N3CC[C@@]4(O)CCCC[C@H]4C3)ccc12 (stereo not given in full) | ? | 21.0 | 0.8% | 4.4% | 11.7µM* | 0.891µM*
CC(=C/c1ccccc1)/C=N/n1c(-c2ccncc2)n[nH]c1=S | -15.4% | ? | -2.3% | 0.2% | ? | 13.2%
Cc1cc(C)c2c(CN3CCN(C/C=C/c4ccccc4)CC3)cc(=O)oc2c1 | 9.28µM* | 44.5 | -12.3% | -0.9% | 7.38µM* | ?
COc1ccc(C2c3c(ccc4ccccc34)Oc3ncn4nc(-c5ccco5)nc4c32)cc1 (stereo not given) | ? | 14.1 | 3.5% | 9.7% | 3.7µM* | ?
Cn1c(=O)c2c(SCC(=O)Nc3nccs3)nc(C3CC3)nc2n(C)c1=O | -5.8% | 1.2 | 13.0% | -1.5% | 1.3% | 9.2%
Cc1cccc(C(=O)NC(C)C(c2cccs2)N2CCOCC2)c1 (stereo not given) | -20.6% | 0.0 | 0.9% | -0.5% | ? | 4.4%
COC(=O)c1cc(=O)n(CCc2ccccc2)c(=Nc2ccc(F)cc2)s1 | ? | -35.5 | 4.5% | -12.2% | 4.15µM* | 6.9%
COc1ccc(/C(C)=N/Nc2nc3ccccc3nc2C)cc1 | 31.5% | -1.5 | -30.6% | -0.3% | -19.2% | 12.6µM*
COc1ccc(Cl)cc1NC(=O)CN1C(=O)C(C)(C)c2cc(S(=O)(=O)N3CCCCC3)ccc21 | . | -9.4 | 0.8% | . | . | .
O=C(COC(=O)CC1CCCC1)Nc1ccc(Cl)cc1 | 18.5% | -1.4 | -5.1% | 0.2% | 0.7% | -8.6%
O=C(Cc1ccc([N+](=O)[O-])cc1)Nc1ccc(Br)cn1 | -14.0% | -61.2* | -15.7% | -2.0% | ? | -15.0%
O=C(Cc1ccccn1)c1ccc(Cl)cc1 | ? | -68.3* | -11.9% | 0.2% | ? | -6.0%
COc1ccc2cc(C3CC(c4ccco4)=NN3S(=O)(=O)c3ccccc3)c(Cl)nc2c1 (stereo not given) | ? | -10.8 | -0.4% | -4.0% | ? | ?
CCc1cccc(OCC(=O)Nc2cc(Cl)ccc2-n2cncn2)c1 | 13.1µM* | -18.9 | -3.3% | -11.1% | ? | -28.0%
Cc1cc(N(C)Cc2ccccc2)nc(-c2ccccc2)n1 | -0.2% | 58.1 | -13.5% | 6.0% | 8.7% | 10µM*
CCN(CC)S(=O)(=O)c1cc(NC(=O)Cn2ncc(Cl)c(Cl)c2=O)ccc1C | ? | -79.1* | 0.562µM* | 0.7% | -24.6% | ?
